The source of these data is the supplement of paper PMC7411054.

Details in all cases: treatment time: 24 h
Experiment [1] relates to A549-ACTB-RAB5A. Kind of experiment: lowest phenotypically active concentration; higher = less potent. The method, boiled down:
(§1)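 Live-cell features were measured per well and normalised to solvent control wells after fifteen gene-edited A549, HepG2 and WPMY1 reporter lines had been treated for 24 h at 0.3, 1, 3 or 9 µM in four wells each. A condition was deviating when ≥3 of 4 wells sat beyond the 95th percentile of control Euclidean distances. It was reproducible when the median replicate Pearson correlation exceeded the 95th percentile of non-replicates. Phenotypic activity demanded both.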

Experiment [2] deals with WPMY1-ACTB-RAB5A. Described as above. The method, boiled down:
as §1

In experiment [3] the test system is WPMY1-GM130-SQSTM1. Described as above. An outline of the steps:
as §1

Experiment [4] relates to A549-ACTB-RAB5A. The experiment is described as follows: phenotypically active (imaging signature differs from DMSO and reproducible) at any of 0.3-9 uM (binary (1 = active, 0 = inactive)); higher = active. An outline of the steps:
as §1

The next experiment deals with A549-CANX-COX4. The description is as above. An outline of the steps:
as §1

Experiment [5] relates to A549-GM130-SQSTM1. The experiment is described as above. An outline of the steps: as §1
Another experiment has as its system A549-TP53BP1-CLTA. The description is as above. An outline of the steps: as §1
For a further experiment, the system named is A549-TUBA1B-RELA. Described as above. An outline of the steps: as §1
A further experiment concerns HepG2-ACTB-RAB5A. The experiment is described as above. An outline of the steps:
as §1

Another experiment concerns HepG2-CANX-COX4. Described as above. The method, boiled down: as §1
The next experiment has as its system HepG2-GM130-SQSTM1. The description is as above. The method, boiled down:
as §1

For the next experiment, the system named is HepG2-TP53BP1-CLTA. The description is as above. The method, boiled down: as §1
In a further experiment the test system is HepG2-TUBA1B-RELA. The description is as above. An outline of the steps: as §1
Experiment [6] concerns WPMY1-ACTB-RAB5A. Described as above. An outline of the steps:
as §1

A further experiment deals with WPMY1-CANX-COX4. The experiment is described as above. An outline of the steps: as §1
Experiment [7] relates to WPMY1-GM130-SQSTM1. Described as above. An outline of the steps:
as §1

For the next experiment, the system named is WPMY1-TP53BP1-CLTA. Described as above. An outline of the steps:
as §1

The test system of the next experiment is WPMY1-TUBA1B-RELA. The experiment is described as above. The method, boiled down:
as §1

Experiment [8] relates to A549-GM130-SQSTM1. Kind of experiment: lowest phenotypically active concentration; higher = less potent. An outline of the steps: as §1

Counter-ions that a name gives are not always drawn.

With `O=C1NCCCc2c1oc1ccc(O)cc21`, the “lowest phenotypically active concentration” value in the experiment with A549-ACTB-RAB5A [1], in the experiment with WPMY1-ACTB-RAB5A [2] and in the experiment on WPMY1-GM130-SQSTM1 [3] was 9 µM in each case. In addition, the phenotypically active is 1 (active) in the experiment with A549-ACTB-RAB5A [4]; 0 (inactive) in the experiment on A549-CANX-COX4; 0 (inactive) with A549-GM130-SQSTM1 [5]; 0 (inactive) with A549-TP53BP1-CLTA; 0 (inactive) with A549-TUBA1B-RELA; 0 (inactive) in the experiment on HepG2-ACTB-RAB5A. Moreover, the phenotypically active in the experiment with HepG2-CANX-COX4 is 1 (active); in the experiment on HepG2-GM130-SQSTM1, 0 (inactive); in the experiment on HepG2-TP53BP1-CLTA, 0 (inactive); in the experiment on HepG2-TUBA1B-RELA, 1 (active); in the experiment with WPMY1-ACTB-RAB5A [6], 1 (active); in the experiment on WPMY1-CANX-COX4, 0 (inactive). The phenotypically active in the experiment on WPMY1-GM130-SQSTM1 [7] was 1 (active); in the experiment with WPMY1-TP53BP1-CLTA it was 0 (inactive); with WPMY1-TUBA1B-RELA it was 1 (active).
For the molecule `CCOC(=O)N1CCC(=C2c3ccc(Cl)cc3CCc3cccnc32)CC1` [loratadine], the “lowest phenotypically active concentration” value in the experiment on A549-ACTB-RAB5A [1] is 9 µM. For the same molecule, the phenotypically active was 1 (active) with A549-ACTB-RAB5A [4]; 0 (inactive) with A549-CANX-COX4; 0 (inactive) with A549-GM130-SQSTM1 [5]; 0 (inactive) with A549-TP53BP1-CLTA; 0 (inactive) with A549-TUBA1B-RELA; 0 (inactive) with HepG2-ACTB-RAB5A. Also, the phenotypically active is 1 (active) in the experiment with HepG2-CANX-COX4; 0 (inactive) in the experiment on HepG2-GM130-SQSTM1; 0 (inactive) in the experiment with HepG2-TP53BP1-CLTA; 0 (inactive) in the experiment with HepG2-TUBA1B-RELA; 0 (inactive) with WPMY1-ACTB-RAB5A [6]; 0 (inactive) with WPMY1-CANX-COX4. In addition, the phenotypically active in the experiment with WPMY1-GM130-SQSTM1 [7], with WPMY1-TP53BP1-CLTA and in the experiment with WPMY1-TUBA1B-RELA was 0 (inactive) throughout.
On to `CC(=O)C1=C(O)[C@]2(C)C(=CC1=O)Oc1c(C(C)=O)c(O)c(C)c(O)c12` [(+)-Usnic acid], for which the “lowest phenotypically active concentration” value in the experiment on A549-GM130-SQSTM1 [8] was determined as 9 µM. In addition, the phenotypically active is 0 (inactive) in the experiment on A549-ACTB-RAB5A [4]; 0 (inactive) in the experiment with A549-CANX-COX4; 1 (active) with A549-GM130-SQSTM1 [5]; 0 (inactive) in the experiment with A549-TP53BP1-CLTA; 0 (inactive) in the experiment on A549-TUBA1B-RELA; 0 (inactive) with HepG2-ACTB-RAB5A. Further, the phenotypically active in the experiment on HepG2-CANX-COX4, in the experiment on HepG2-GM130-SQSTM1, with HepG2-TP53BP1-CLTA, with HepG2-TUBA1B-RELA, in the experiment with WPMY1-ACTB-RAB5A [6] and in the experiment on WPMY1-CANX-COX4 was 0 (inactive) in each case. Further, the phenotypically active with WPMY1-GM130-SQSTM1 [7], with WPMY1-TP53BP1-CLTA and with WPMY1-TUBA1B-RELA was 0 (inactive) throughout.
On to `CCCOc1ccn2c(C(C)=O)cc(-c3ccccc3S(C)(=O)=O)c2c1`, for which the “lowest phenotypically active concentration” value in the experiment on A549-GM130-SQSTM1 [8] was determined as 9 µM. The phenotypically active in the experiment on A549-ACTB-RAB5A [4] was 0 (inactive); with A549-CANX-COX4, 0 (inactive); with A549-GM130-SQSTM1 [5], 1 (active); in the experiment on A549-TP53BP1-CLTA, 0 (inactive); with A549-TUBA1B-RELA, 0 (inactive); in the experiment with HepG2-ACTB-RAB5A, 0 (inactive). Further, the phenotypically active in the experiment with HepG2-CANX-COX4, in the experiment on HepG2-GM130-SQSTM1, in the experiment with HepG2-TP53BP1-CLTA, in the experiment with HepG2-TUBA1B-RELA, in the experiment with WPMY1-ACTB-RAB5A [6] and in the experiment on WPMY1-CANX-COX4 was 0 (inactive) throughout. The phenotypically active in the experiment with WPMY1-GM130-SQSTM1 [7], in the experiment on WPMY1-TP53BP1-CLTA and in the experiment on WPMY1-TUBA1B-RELA was 0 (inactive) in each case.
Take `O=C(COc1cccc2c(=O)[nH]ccc12)c1ccccc1`: the “lowest phenotypically active concentration” value with A549-GM130-SQSTM1 [8] stood at 9 µM. Further, the phenotypically active in the experiment with A549-ACTB-RAB5A [4] is 0 (inactive); with A549-CANX-COX4 it was 0 (inactive); in the experiment with A549-GM130-SQSTM1 [5] it was 1 (active); in the experiment with A549-TP53BP1-CLTA, 0 (inactive); in the experiment on A549-TUBA1B-RELA it was 0 (inactive); in the experiment with HepG2-ACTB-RAB5A, 0 (inactive). Also, the phenotypically active with HepG2-CANX-COX4, with HepG2-GM130-SQSTM1, in the experiment on HepG2-TP53BP1-CLTA, with HepG2-TUBA1B-RELA, with WPMY1-ACTB-RAB5A [6] and with WPMY1-CANX-COX4 was 0 (inactive) each time. Moreover, the phenotypically active in the experiment on WPMY1-GM130-SQSTM1 [7], in the experiment on WPMY1-TP53BP1-CLTA and in the experiment on WPMY1-TUBA1B-RELA was 0 (inactive) throughout.
In the case of `Cc1cccc(CN2CCN(C(c3ccccc3)c3ccc(Cl)cc3)CC2)c1` (stereo not drawn) [Meclizine dihydrochloride], the “lowest phenotypically active concentration” value with A549-ACTB-RAB5A [1] turned out to be 9 µM. For the same molecule, the phenotypically active in the experiment on A549-ACTB-RAB5A [4] was 1 (active); in the experiment with A549-CANX-COX4, 0 (inactive); in the experiment on A549-GM130-SQSTM1 [5], 0 (inactive); with A549-TP53BP1-CLTA it was 0 (inactive); in the experiment with A549-TUBA1B-RELA, 0 (inactive); with HepG2-ACTB-RAB5A it was 0 (inactive). The phenotypically active with HepG2-CANX-COX4 was 0 (inactive); in the experiment with HepG2-GM130-SQSTM1 it was 0 (inactive); in the experiment with HepG2-TP53BP1-CLTA, 0 (inactive); with HepG2-TUBA1B-RELA, 1 (active); in the experiment on WPMY1-ACTB-RAB5A [6] it was 0 (inactive); in the experiment with WPMY1-CANX-COX4 it was 0 (inactive). Moreover, the phenotypically active in the experiment with WPMY1-GM130-SQSTM1 [7], with WPMY1-TP53BP1-CLTA and with WPMY1-TUBA1B-RELA was 0 (inactive) throughout.
